Bioassay records (PubChem)
RE007 growth inh: qHTS Assay for Inhibitors of the HIV-1 protein Vpr. S. pombe RE007 Vpr strain, BacTiter-Glo ATP luminescence, 24 h. Potency, µM (highest dose often 92.2 µM), for inactives: at the highest dose activity change, negative = less growth, usual class: inhibitors. 360,000 tested, 0.21% active. AID 651644, 2012; active means well fitted falling curve with a large enough effect; inconclusive means small, poorly fitted or top-dose-only effect; inactive means no such curve, though single readings can be large or run the other way; further: nearly all actives have a fitted effect of over 50% in size
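Fission yeast strain RE007, carrying one chromosomally integrated HIV-1 vpr copy, was seeded at OD 0.01 in PMG+AL medium with 23 nL pinned compound. After 24 h at 30 °C and 99% humidity, viability was read by BacTiter-Glo luminescence.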
LmPK inhibitor: qHTS Assay for Inhibitors of Leishmania Mexicana Pyruvate Kinase (LmPK). Q27686. purified LmPK, Kinase-Glo ATP luminescence, 1 h. Potency, µM (doses to about 57.5 µM), for inactives: at the top dose activity change, negative = inhibition, hits mostly inhibitors. 290,000 tested, 0.37% active
Target sequence (Q27686 whole entry, looked up): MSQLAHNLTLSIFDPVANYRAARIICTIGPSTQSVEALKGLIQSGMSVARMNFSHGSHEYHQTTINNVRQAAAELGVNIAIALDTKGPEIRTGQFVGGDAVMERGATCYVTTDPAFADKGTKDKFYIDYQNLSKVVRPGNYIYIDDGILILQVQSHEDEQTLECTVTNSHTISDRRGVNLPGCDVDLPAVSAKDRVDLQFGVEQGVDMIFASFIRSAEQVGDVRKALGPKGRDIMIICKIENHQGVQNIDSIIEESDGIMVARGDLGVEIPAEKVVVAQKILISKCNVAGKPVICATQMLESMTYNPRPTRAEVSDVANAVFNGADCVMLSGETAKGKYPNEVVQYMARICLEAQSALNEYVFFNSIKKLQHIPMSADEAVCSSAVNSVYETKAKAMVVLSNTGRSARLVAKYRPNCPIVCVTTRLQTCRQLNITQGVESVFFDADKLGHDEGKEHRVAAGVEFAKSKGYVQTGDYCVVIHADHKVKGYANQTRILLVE
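Purified LmPK (0.1 nM) converted ADP (0.1 mM) to ATP with PEP (0.5 mM) in imidazole buffer pH 7.2 with KCl and MgCl2, 1 h at room temperature. ATP was read by Kinase-Glo luminescence; data normalized to uninhibited and no-enzyme controls.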
AMA1 RON2 block: qHTS for Inhibitors of AMA1-RON; Towards Development of Antimalarial Drug Lead: Primary Screen; Plasmodium falciparum AMA1 (3D7) - RON2 peptide interaction; AlphaScreen AMA1-biotinylated RON2 peptide binding; Potency, µM (highest dose often 58.2 µM), for inactives: top-dose activity change, negative = inhibition, hits mostly inhibitors; 360,000 tested, 0.2% active; AID 720542, 2013;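 further: 0% = vehicle wells and -100% = peptide control; nearly all actives have a fitted effect of over 45% in size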
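AMA1 (3D7) with his tag at 25 nM final met compounds first, then biotinylated RON2 peptide at 25 nM; detection used donor plus acceptor beads, 10 µg/mL apiece, read by AlphaScreen after 30 min at room temperature.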
TbPYK inhibitor: qHTS of Trypanosoma Brucei Inhibitors; AID 624173, 2012; 410,000 tested, 0.12% active; pyruvate kinase (Trypanosoma brucei), Q57TT1; Potency, µM (series often up to 76.8 µM), inactives show at the highest dose activity, negative = inhibition, actives largely listed as inhibitors; TbPYK enzyme, Kinase-Glo Plus ATP luminescence, 45 min; further: nearly all actives have a fitted effect of over 50% in size
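Readout: single end-point luminescence (Kinase-Glo Plus, 10 min). Reaction conditions were TbPYK/substrate plus 130 uM ADP, 45 min at RT, pH 7.2 TEA buffer. No-enzyme wells served as controls, and data were normalized before concentration-response fitting.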
Sm TGR block: qHTS Assay for the Inhibitors of Schistosoma Mansoni Peroxiredoxins | 360,000 tested, 3% active | Potency, µM (highest dose often 114 µM), for the others: at the top dose activity change, negative = inhibition, most hits filed as inhibitors | AID 485364, 2010 | Schistosoma mansoni thioredoxin glutathione reductase (TGR), Q962Y6 | purified TGR, DTNB reduction, TNB absorbance 405 nm; further: nearly all actives have a fitted effect of over 60% in size
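TGR 20 nM + NADPH 100 uM (dispensed conc.), cpd preinc 15 min RT; start with NADPH (500 uM addition) then DTNB (15 mM addition). Kinetic TNB absorbance, 405 nm filter. Four-parameter Hill fit across titration.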
Active calls of the source: *; ? = inconclusive; nt = no result given; [ ] = dose if it differs, or a comment. Most compounds without a hit are left out; they make up all but 3.2% or so of the library. Unless noted, the call rests on the fitted dose curve; in most records, active means well fitted curve in the direction sought with a large enough effect; inconclusive means small, poorly fitted or top-dose-only effect, or another doubt; inactive means no such curve, though single readings can be large; an effect the other way counts as inactive or inconclusive. Unless noted, on the % scale 0 is the no-effect control and ±100 the full control effect; potency means the concentration at half of the fitted maximal effect.

SMILES	RE007 growth inh	LmPK inhibitor	AMA1 RON2 block	TbPYK inhibitor	Sm TGR block
COc1ccccc1CNC(=O)CCCCn1c(=O)c2ccccc2n(CC(=O)Nc2c(C)cc(C)cc2C)c1=O	nt	nt	nt	8.6%	3.8%
O=C(NC1CC1)C1CC(=O)N(c2cccc(Cl)c2)C1 (stereo not drawn)	-6.4%	-9.6%	0.3%	-7.3%	7.08µM*
O=C(CN1CCOCC1)c1ccc(Br)cc1	0.9%	5.6%	2.6%	-1.8%	35.5µM*
Cc1c(C2(O)CCCCC2)[nH]c2ccc(C(F)(F)F)cc12	39.8µM*	nt	-9.2%	3.7%	nt
CCCCn1c(CCC)nc([N+](=O)[O-])c1Sc1ccc(Cl)cn1	1.6%	2.7%	-18.0%	-5.9%	22.4µM*
CCOc1ccc(N2C(=O)CC(NCC#N)C2=O)cc1 (stereo not drawn)	?	-1.2%	0.3%	-8.5%	2.82µM*
COc1ccc2c(=O)c3c(=O)n(Cc4ccco4)c(-c4ccc(C)cc4)nc3oc2c1	1.0%	11.7%	-18.9%	-13.6%	31.6µM*
Cc1ccc(NC(=O)Cn2c(C)cc(C)c(C#N)c2=O)cc1F	nt	nt	nt	7.4%	3.2%
COC(=O)N1C2CC(=O)O[C@@H]3c4cc5c(cc4[C@]1(C)[C@@]3(Br)c1ccccc12)OCO5	nt	-10.8%[11.5 µM]	nt	nt	nt
COc1ccc(C(=O)COC(=O)CCN2C(=O)C3C4C=CC(C5CC45)C3C2=O)cc1 (stereo not drawn)	-10.2%	-5.2%	-6.9%	4.5%	25.1µM*
Cc1ccccc1CNC(=O)c1ccc(-c2nc(CS(=O)(=O)c3ccccc3)c(C)o2)cc1	nt	nt	nt	-3.6%	?
CCOC(=O)COc1ccc(CC)cc1C(=O)c1ccn2nc(-c3ccc(Cl)cc3)cc2n1	nt	nt	nt	-3.5%	2.3%
COc1ccc(-c2cc(C(F)(F)F)nc(SCC(=O)NC(C)c3ccccc3)n2)cc1 (stereo not drawn)	nt	nt	nt	-4.7%	0.6%
Cc1c(NC(=O)C(C)OC(=O)/C=C/c2ccco2)c(=O)n(-c2ccccc2)n1C (stereo not drawn)	5.7%	-7.6%	9.6%	-6.3%	44.7µM*
COc1ccc(NC(=O)CSC2=Nc3ccccc3C3=NC(CC(=O)NCc4ccc(F)cc4)C(=O)N23)cc1 (stereo not drawn)	nt	nt	nt	-0.9%	10.1%
N#CCn1c(CCl)nc2ccccc2c1=O	1.1%	-2.0%	-26.5%	-6.9%	28.2µM*
COc1ccc2c(c1)c1c(c(=O)n(-c3ccc(C)cc3)c(=O)n1CC(=O)Nc1cc(C)ccc1C)n2C	nt	nt	nt	-1.1%	-1.8%
O=C1NN(c2ccccc2)C(=O)/C1=C\c1coc2ccc(O)cc2c1=O	6.2%	-22.3%	-17.1%	?	15.8µM*
COc1ccc(-c2cccc(NC(=O)c3ccco3)c2)nn1	-18.6%	nt	-6.1%	-6.2%	-32.7%
Cc1cccn2cc(-c3ccc(F)cc3)nc12	?	15.8µM*	59.4%	-12.1%	4.1%
CCOc1ccc(C2Nc3cccc4cccc(c34)N2)cc1OC	-13.4%	-7.0%	-10.1%	-5.1%	25.1µM*
CCOc1ccc(-c2cc(CCCC(=O)NCCc3ccc(SC)cc3)no2)cc1	nt	nt	nt	-1.1%	-18.4%
O=C(NCc1ccco1)c1c2c(nc3ccccc13)CCC2	-20.3%	7.9%	?	?	39.8µM*
CCN(CC)S(=O)(=O)c1ccc2c(c1)N(CC(=O)Nc1cccc(C)c1C)C(=O)C1CCCN21 (stereo not drawn)	nt	nt	nt	4.1%	-3.2%
COC(=O)c1scc(C#N)c1N/N=C(\C#N)S(=O)(=O)c1ccc(Cl)cc1	-4.7%	5.9%	-17.6%	-1.3%	31.6µM*
SMILES	RE007 growth inh	LmPK inhibitor	AMA1 RON2 block	TbPYK inhibitor	Sm TGR block
CCc1ccc(-n2c(=O)c3sc4ccccc4c3n(CC(=O)N(CC)Cc3ccccc3)c2=O)cc1	nt	nt	nt	-1.9%	5.6%
O=[N+]([O-])c1ccc(C=NNC(=S)NN=Cc2ccc([N+](=O)[O-])cc2)cc1	-6.4%	nt	72.3%	1.2%	nt
CC(=O)Nc1sc2c(c1C#N)CCN(Cc1ccccc1)C2	-2.7%	-5.2%	-0.3%	4.4%	-6.7%
Cc1ccc(C)n1-c1ccc(C(=O)Nc2ccccc2)cc1	3.7%	-10.2%	-9.3%	0.3%	25.1µM*
COCCCn1c2nc3ccccc3nc2c2c(=O)n(Cc3ccc(Cl)cc3)cnc21	-10.3%	5.5%	-3.1%	0.3%	0.8%
N#Cc1c(NC(=O)/C=C/C(=O)O)sc2c1CCN(Cc1ccccc1)C2	3.4%	-6.7%	9.8%	-0.8%	25.1µM*
Cc1cccc(C(=O)OCC(=O)N2CCCCCC2)c1O	2.2%	nt	0.0%	-3.4%	6.0%
N#Cc1nc(COc2ccccc2Cl)oc1NCc1ccc(F)cc1	-9.2%	2.3%	-20.5%	2.3%	0.0%
COc1cc(C(C[N+](=O)[O-])c2c(C)[nH]c3ccccc23)ccc1O (stereo not drawn)	-18.1%	-1.3%	-8.2%	-9.2%	?
Cc1ccc(S(=O)(=O)Cc2nc(-c3ccc(C(=O)NCc4ccccc4)cc3)oc2C)cc1	nt	nt	nt	0.1%	31.6µM*
CC(C)C[C@@H](CSc1ccc(Br)cc1)N1CCN(CC(C)C)CCC1=O	-27.7%	5.6%	1.3%	0.6%	?
Cc1cccc(-c2noc(-c3ccccc3C(=O)NCc3ccco3)n2)c1	-4.6%	3.2%	-21.3%	-7.8%	22.4µM*
Cc1cccc(/C=C(\C#N)C(=O)Nc2ccccn2)c1	-6.4%	0.6%	-0.1%	-0.4%	7.6%
O=C(Cc1ccc(Cl)cc1)NCC(c1cccs1)S(=O)(=O)c1ccc(F)cc1 (stereo not drawn)	nt	nt	nt	0.4%	-16.7%
COc1cccc(N2C(=O)[C@H]3C(C(=O)c4cnccn4)=NN[C@H]3C2=O)c1	-21.2%	1.0%	45.2%	-3.3%	44.7µM*
O=C1NC(=O)N(c2ccccc2)C(=O)/C1=C/c1coc2ccc(O)cc2c1=O	22.9%	-1.2%	-26.4%	?	0.0%
Cc1ccc(C(=O)Cc2ccccc2)c(O)c1	-13.6%	nt	19.0%	3.3%	nt
Nc1ncnc2c1ncn2[C@@H]1O[C@H](COS(=O)(=O)O)[C@@H](O)[C@H]1O	?	nt	-0.7%	1.1%	-1.0%
Cn1c(SCC(=O)NC2CCCCC2)nnc1-c1ccncc1	10.6%	4.5%	18.0%	1.9%	2.2%
CN(C)/C=C1/C=C(c2ccccc2)OC1=O	-55.4%	8.4%	-5.0%	0.4%	31.6µM*
CCOc1ccc(C2C=C(c3ccc(F)cc3)Nc3ncnn32)cc1 (stereo not drawn)	-7.4%	0.5%	7.7%	1.8%	28.2µM*
CCCCCn1c(N)c(C(=O)NCCN2CCOCC2)c2nc3ccccc3nc21	-11.7%	4.4%	27.9%	3.3%	-27.6%
CCc1ccc(NC(=O)C(C)Sc2nc(-c3ccco3)c(C#N)c(=O)[nH]2)cc1 (stereo not drawn)	-6.8%	0.9%	0.0%	0.0%	39.8µM*
